A number with no mark means an inactive call. Records with an inconclusive call do not appear. Entries that show only a call come without a potency. Active and inactive are the calls of the source. Unless noted, calls follow the shape of the dose curve; as a rule, active = well fitted curve in the direction sought with a large enough effect in the repeat runs; inconclusive = weak or mixed curves; inactive = no such curve, though single readings can be large; an effect the other way counts as inactive or inconclusive.
Experiments:
[1] = biological target: Thyrotropin receptor (Homo sapiens) (UniProt P16473); assay: qHTS assay to identify small molecule antagonists of the thyroid stimulating hormone receptor (TSHR) signaling pathway (AID 1259385; calls by dose curve; also: nearly all actives have a fitted effect of over 20% in size)
In short: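 TSHR-HEK293 cells were plated and held 18 h at 37C/5% CO2, then given compound plus Ro20-1724 and stimulated with TSH at 1.5 ng/mL final. After 30 min at room temperature, cAMP was detected with cAMP-d2/anti-cAMP-cryptate (1 h) by fluorescence.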

[2] = qHTS assay to identify small molecule agonists of the estrogen receptor alpha (ER-alpha) signaling pathway in the presence of an antagonist - cell viability counter screen (AID 1259386);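 also: series mostly up to about 92 µM; cells exposed to compounds for 22 h at 37 °C before the viability read; nearly all actives have a fitted effect of over 30% in size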
In short: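 Cell viability in VM7Luc4E2 cells (endogenous full-length ER-alpha) measured by CellTiter-Fluor fluorescence in the same wells as the luciferase screen. Cells pre-cultured 5 days in charcoal-stripped serum, then treated 22 h with compounds at 15 concentrations plus 10.0nM ICI-182,780.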

[3] = biological target: Progesterone receptor (Homo sapiens) (UniProt P06401); assay: qHTS assay to identify small molecule agonists of the progesterone receptor (PR) signaling pathway (AID 1346784; calls by dose curve; also: nearly all actives have a fitted effect of over 30% in size; also: potency is read from the fitted curve at half-maximal effect)
In short: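 PR-UAS-bla HEK 293T cells (beta-lactamase reporter under UAS) in 2% charcoal-stripped FBS, dosed with 23 nL compound after 6 hr, incubated 16hr at 37C. LiveBLAzer B/G FRET substrate added, fluorescence read after 2 hours.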

[4] = biological target: Progesterone receptor (Homo sapiens) (UniProt P06401); assay: qHTS assay to identify small molecule antagonists of the progesterone receptor (PR) signaling pathway (AID 1346795; active = well fitted inhibition curve with a large enough effect in the signal ratio in the repeat runs, not every such curve was filed as active; the % refers to the signal ratio)
In short: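 PR-UAS-bla HEK293T cells with beta-lactamase reporter under UAS control, in 2% charcoal-stripped FBS, treated with compounds plus 1 nM promegestone (R5020, final) for 16 hr at 37C. Read-out: FRET beta-lactamase substrate fluorescence after 2 hr at room temperature.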

[5] = qHTS assay to identify small molecule agonists of the progesterone receptor (PR) signaling pathway - cell viability counter screen (AID 1346799; calls by dose curve; also: nearly all actives have a fitted effect of over 45% in size)
In short: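 Counter screen in the PR-UAS-bla HEK293T wells (2% charcoal-stripped FBS, 16 h compound exposure at 37 C) after the bla read. CellTiter-Glo added, 30 min at room temperature, luminescence read as cell viability.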

[6] = qHTS assay to identify small molecule antagonists of the TGF-beta/Smad signaling pathway - cell viability counter screen (AID 1346824); also: nearly all actives have a fitted effect of over 50% in size
In short: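 SBE-bla HEK 293T cells were plated overnight at 37 C, then given compounds in DMSO plus TGF-beta1 (added as 0.25 ng/mL solution) for 5 hr. After the bla read, CellTiter-Glo was added to the same wells and luminescence read after 30 min at room temperature.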

[7] = qHTS assay to identify small molecule agonists of the TGF-beta/Smad signaling pathway - cell viability counter screen (AID 1346829); also: top concentration of the series differs between compounds; nearly all actives have a fitted effect of over 45% in size
In short: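 Compound-treated SBE-bla HEK 293T cells (5 hr, 37 C) were assessed for viability with CellTiter-Glo in parallel with the reporter read.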

[8] = qHTS assay to identify small molecule agonists of the TGF-beta/Smad signaling pathway (AID 1346859; active = well fitted activation curve with a large enough effect in the signal ratio in the repeat runs, not every such curve was filed as active; the % refers to the signal ratio; also: series mostly up to about 77 µM)
In short: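 SBE-bla HEK293T cells plated overnight, then compound exposure for 5 h at 37 C. Beta-lactamase reporter read with LiveBLAzer B/G FRET substrate after 2 h at room temperature, fluorescence at 405 nm excitation, 460/530 nm emission.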

[9] = Caspase-3/7 induction in HepG2 cells by small molecules, qHTS assay (AID 1346978); also: nearly all actives have a fitted effect of over 15% in size
In short: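 Wild-type HepG2 cells (2,000/well) were settled 5 h at 37 C, 5% CO2, then exposed to compounds in DMSO for 17 h. Caspase-3/7 activity was read by luminescence 30 min after adding Caspase-Glo 3/7 reagent at room temperature.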

[10] = Caspase-3/7 induction in CHO-K1 cells by small molecules, qHTS cell viability counter screen (AID 1346979); also: nearly all actives have a fitted effect of over 35% in size
In short: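 Wild-type CHO-K1 cells (1,500/well) treated with compound after 5 h plating; after 16 h at 37C, viability read as CellTiter-Fluor fluorescence following 1 h reagent incubation, in the same wells as the caspase read.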

[11] = Caspase-3/7 induction in CHO-K1 cells by small molecules, qHTS assay (AID 1346980); also: nearly all actives have a fitted effect of over 15% in size
In short: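 Wild-type cells were seeded at 1,500 per well and settled 5 hr at 37 C, 5% CO2, then exposed to DMSO-dissolved compounds for 17 hr. Caspase-Glo 3/7 reagent was added, and luminescence was read after 30min at room temperature.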

[12] = biological target: Nuclear receptor subfamily 1 group I member 2 (Homo sapiens) (UniProt O75469); assay: Human pregnane X receptor (PXR) small molecule agonists, qHTS assay (AID 1346982); also: nearly all actives have a fitted effect of over 35% in size; also: potency is read from the fitted curve at half-maximal effect
In short: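 PXR-Luc HepG2 reporter cells (CYP3A4-driven luciferase) in 5% charcoal-stripped FBS medium, plated 5 h before compound addition, then treated 24 h at 37C. Luciferase read by ONE-Glo luminescence after 30 min at room temperature.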

[13] = qHTS assay to identify small molecule antagonists of the progesterone receptor (PR) signaling pathway - cell viability counter screen (AID 1346798); also: series mostly up to about 92 µM; nearly all actives have a fitted effect of over 50% in size
In short: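 PR-UAS-bla HEK293T cells, 3,000/well in 2% charcoal-stripped FBS medium, dosed with compounds plus R5020 agonist and incubated 16 h at 37C. Viability then measured in the same wells by CellTiter-Glo luminescence after 30 min at RT.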

[14] = biological target: Thyrotropin-releasing hormone receptor (Homo sapiens) (UniProt P34981); assay: qHTS assay to identify small molecule agonists of the thyrotropin-releasing hormone receptor (TRHR) signaling pathway (AID 1346891; calls by dose curve; also: series mostly up to about 58 µM)
In short: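 HEK293 cells expressing TRHR plated 18 h at 37 C/5% CO2, calcium dye-loaded 2 h at 37 C, then compound added (agonist mode); kinetic calcium fluorescence read 3 min at 1 s intervals; 15 concentrations in triplicate.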

[15] = Human pregnane X receptor (PXR) small molecule agonists, qHTS cell viability counter screen (AID 1346977); also: nearly all actives have a fitted effect of over 50% in size
In short: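 PXR-Luc HepG2 cells (2,000/well, 5% charcoal-stripped FBS) preincubated 5 hr, then exposed to compounds 24 hr at 37 C. Viability read in the same wells by CellTiter-Fluor fluorescence, reagent added at 23 hr, 1 hr incubation.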

[16] = Caspase-3/7 induction in HepG2 cells by small molecules, qHTS cell viability counter screen (AID 1346981); also: series mostly up to about 92 µM; nearly all actives have a fitted effect of over 30% in size
In short: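 Wild-type HepG2 cells, 2,000/well, settled 5 hr at 37 C, 5% CO2 before compound addition. Viability read by CellTiter-Fluor fluorescence, reagent added after 16 hr compound exposure, then 1 hr at 37C, in the same wells as the caspase read.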

[17] = biological target: Thyrotropin-releasing hormone receptor (Homo sapiens) (UniProt P34981); assay: qHTS assay to identify small molecule antagonists of the thyrotropin-releasing hormone receptor (TRHR) signaling pathway (AID 1346877; active = well fitted inhibition curve with a large enough effect in the repeat runs, not every such curve was filed as active; also: series mostly up to about 51 µM)
In short: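 TRHR-expressing HEK293 cells loaded with calcium dye for 2 h at 37 C; compounds pre-incubated 5 min at room temperature before TRH challenge at 1 nM final. Intracellular calcium fluorescence read kinetically for 3 min; 15 concentrations in triplicate.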

[18] = biological target: Nuclear receptor subfamily 1 group I member 2 (Rattus norvegicus) (UniProt Q9R1A7); assay: Rat pregnane X receptor (rPXR) activation by small molecules, qHTS assay (AID 1346983); details: rPXR luciferase reporter cells, One-Glo luminescence, 24 h; max activation: hits give high values; also: nearly all actives have a fitted effect of over 20% in size
In short: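 Cell-based rPXR luciferase reporter assay, 2,000 cells per well, rested 5hr at 37 C before compound addition in DMSO, then 24 hr at 37 C. One-Glo reagent was added and luminescence read after 30 min at room temperature.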

[19] = biological target: Nuclear receptor subfamily 1 group I member 2 (Homo sapiens) (UniProt O75469); assay: Human pregnane X receptor (PXR) activation by small molecules, qHTS assay (AID 1346985); also: nearly all actives have a fitted effect of over 40% in size
In short: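 DPX-2 cells (HepG2 co-transfected with a PXR response element and a CYP3A4-promoter luciferase construct) were seeded at 2,000 per well, rested 5 hr at 37C, then exposed to DMSO-dissolved compounds for 24 hr. Activation was read as luciferase luminescence.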

Chain of Thyrotropin-releasing hormone receptor (Homo sapiens) (P34981 whole entry, looked up): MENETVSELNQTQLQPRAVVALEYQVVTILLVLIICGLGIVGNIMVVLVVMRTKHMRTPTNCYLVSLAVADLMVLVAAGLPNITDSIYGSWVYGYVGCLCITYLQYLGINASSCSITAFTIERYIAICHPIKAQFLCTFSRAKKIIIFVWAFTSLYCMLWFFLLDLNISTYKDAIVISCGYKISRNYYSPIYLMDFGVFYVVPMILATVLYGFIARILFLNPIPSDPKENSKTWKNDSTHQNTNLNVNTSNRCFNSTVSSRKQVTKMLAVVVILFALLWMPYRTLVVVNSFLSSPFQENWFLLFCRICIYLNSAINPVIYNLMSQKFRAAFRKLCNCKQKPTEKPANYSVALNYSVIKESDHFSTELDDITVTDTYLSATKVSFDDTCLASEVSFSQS
Chain of Thyrotropin receptor (Homo sapiens) (P16473 whole entry, looked up): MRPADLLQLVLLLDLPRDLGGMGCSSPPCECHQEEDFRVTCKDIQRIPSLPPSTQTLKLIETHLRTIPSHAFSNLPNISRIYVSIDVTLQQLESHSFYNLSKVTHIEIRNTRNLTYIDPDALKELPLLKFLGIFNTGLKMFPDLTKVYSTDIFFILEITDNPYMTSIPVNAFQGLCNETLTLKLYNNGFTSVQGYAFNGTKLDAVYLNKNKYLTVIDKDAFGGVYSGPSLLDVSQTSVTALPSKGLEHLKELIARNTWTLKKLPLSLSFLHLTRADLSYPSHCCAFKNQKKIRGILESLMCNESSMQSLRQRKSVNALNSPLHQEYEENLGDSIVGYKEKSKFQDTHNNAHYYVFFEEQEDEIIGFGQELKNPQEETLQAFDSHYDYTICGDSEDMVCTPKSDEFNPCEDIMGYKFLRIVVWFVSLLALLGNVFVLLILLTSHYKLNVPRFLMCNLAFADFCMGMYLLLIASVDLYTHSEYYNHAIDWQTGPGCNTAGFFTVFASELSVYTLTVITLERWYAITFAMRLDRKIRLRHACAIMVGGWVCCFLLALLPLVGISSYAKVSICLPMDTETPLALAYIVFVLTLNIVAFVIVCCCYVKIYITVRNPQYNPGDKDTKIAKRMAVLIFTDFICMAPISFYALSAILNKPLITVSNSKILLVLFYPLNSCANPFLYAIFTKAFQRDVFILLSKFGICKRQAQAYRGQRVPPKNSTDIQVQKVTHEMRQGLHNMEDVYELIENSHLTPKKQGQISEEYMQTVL
Chain of Nuclear receptor subfamily 1 group I member 2 (Homo sapiens) (O75469 whole entry, looked up): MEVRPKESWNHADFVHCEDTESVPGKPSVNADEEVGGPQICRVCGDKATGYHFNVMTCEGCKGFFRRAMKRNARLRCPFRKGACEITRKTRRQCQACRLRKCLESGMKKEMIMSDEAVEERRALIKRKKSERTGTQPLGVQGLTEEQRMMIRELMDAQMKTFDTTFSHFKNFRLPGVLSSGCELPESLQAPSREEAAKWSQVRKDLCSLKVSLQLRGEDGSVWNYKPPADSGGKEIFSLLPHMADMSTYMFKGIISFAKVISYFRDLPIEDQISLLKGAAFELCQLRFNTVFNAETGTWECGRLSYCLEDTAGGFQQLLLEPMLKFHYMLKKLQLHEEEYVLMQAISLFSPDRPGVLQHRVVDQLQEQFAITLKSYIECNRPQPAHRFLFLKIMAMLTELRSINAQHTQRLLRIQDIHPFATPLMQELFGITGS
Chain of Progesterone receptor (Homo sapiens) (P06401 whole entry, looked up): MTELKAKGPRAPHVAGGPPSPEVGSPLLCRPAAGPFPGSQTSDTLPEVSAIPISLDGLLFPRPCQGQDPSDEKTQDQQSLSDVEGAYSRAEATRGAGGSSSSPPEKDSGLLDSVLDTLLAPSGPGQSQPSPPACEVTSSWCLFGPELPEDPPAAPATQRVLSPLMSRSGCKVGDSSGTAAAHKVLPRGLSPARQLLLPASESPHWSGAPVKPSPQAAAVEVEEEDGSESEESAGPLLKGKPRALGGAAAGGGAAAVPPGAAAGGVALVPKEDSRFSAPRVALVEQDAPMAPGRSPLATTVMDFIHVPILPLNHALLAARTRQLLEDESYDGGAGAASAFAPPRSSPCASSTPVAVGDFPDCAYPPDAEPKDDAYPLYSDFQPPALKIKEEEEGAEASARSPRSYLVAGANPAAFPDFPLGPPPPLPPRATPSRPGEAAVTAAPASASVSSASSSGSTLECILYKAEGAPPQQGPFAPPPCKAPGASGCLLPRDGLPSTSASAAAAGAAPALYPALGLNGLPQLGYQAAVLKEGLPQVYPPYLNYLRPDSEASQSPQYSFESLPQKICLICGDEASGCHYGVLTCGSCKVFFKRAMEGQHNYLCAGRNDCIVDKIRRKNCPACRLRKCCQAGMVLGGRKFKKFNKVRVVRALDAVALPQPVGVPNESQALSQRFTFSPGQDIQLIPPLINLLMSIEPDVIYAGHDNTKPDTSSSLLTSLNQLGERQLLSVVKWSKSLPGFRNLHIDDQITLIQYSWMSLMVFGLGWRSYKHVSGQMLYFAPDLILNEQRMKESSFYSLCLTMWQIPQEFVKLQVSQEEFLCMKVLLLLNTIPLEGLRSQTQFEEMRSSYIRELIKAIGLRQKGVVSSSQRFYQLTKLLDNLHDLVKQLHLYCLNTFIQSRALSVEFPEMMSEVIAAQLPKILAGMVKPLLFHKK
Chain of Nuclear receptor subfamily 1 group I member 2 (Rattus norvegicus) (Q9R1A7 whole entry, looked up): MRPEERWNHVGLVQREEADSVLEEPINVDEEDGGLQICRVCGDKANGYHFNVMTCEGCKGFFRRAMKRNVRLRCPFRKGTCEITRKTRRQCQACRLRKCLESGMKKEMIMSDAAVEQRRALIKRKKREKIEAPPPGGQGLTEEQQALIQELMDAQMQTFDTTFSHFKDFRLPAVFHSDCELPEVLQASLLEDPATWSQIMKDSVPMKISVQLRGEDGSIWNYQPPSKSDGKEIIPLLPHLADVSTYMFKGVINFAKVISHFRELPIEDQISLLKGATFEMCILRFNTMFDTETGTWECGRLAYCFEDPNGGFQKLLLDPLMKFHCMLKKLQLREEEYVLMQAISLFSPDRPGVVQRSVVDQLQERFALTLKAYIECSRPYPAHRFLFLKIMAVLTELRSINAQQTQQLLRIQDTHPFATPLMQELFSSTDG

COc1cc(CCC(C)=O)ccc1O
Potency [1]: inactive
outcome [2]: inactive
Potency [3]: inactive
Potency [4]: inactive
Potency [5]: inactive
outcome [6]: inactive
outcome [7]: inactive
outcome [8]: inactive
outcome [9]: inactive
Potency [10]: inactive
outcome [11]: inactive
Potency [12]: inactive

CCCCCC[C@@H](CCC)C(=O)O
Potency [1]: inactive
outcome [2]: inactive
Potency [3]: inactive
Potency [4]: inactive
Potency [13]: inactive
outcome [6]: inactive
outcome [7]: inactive
outcome [8]: inactive
outcome [14]: inactive
Potency [15]: inactive
outcome [9]: inactive
outcome [11]: inactive
outcome [16]: inactive
Potency [12]: inactive

Cc1onc(-c2ccccc2)c1-c1ccc(S(N)(=O)=O)cc1
Potency [1]: inactive
outcome [2]: inactive
Potency [3]: inactive
outcome [6]: inactive
outcome [7]: inactive
outcome [8]: inactive
outcome [17]: inactive
outcome [14]: inactive
Potency [15]: inactive
outcome [9]: inactive
outcome [11]: inactive
outcome [16]: inactive
max activation [18]: -3.92%

CCn1cc(C(=O)O)c(=O)c2cc(F)c(N3CCN(C)CC3)cc21
activity change, negative = inhibition [1]: 0.775% [at 19 µM]
activity change, negative = cytotoxicity [2]: 0.853% [at 19 µM]
activation [3]: -0.0581% [at 19 µM]
activity change, negative = cytotoxicity [13]: 0.0653% [at 18.9 µM]
activity change, negative = cytotoxicity [5]: -1.41% [at 19 µM]
viability change, negative = cytotoxic [6]: 3.51% [at 15.8 µM]
activity change, negative = cytotoxicity [7]: -2.92% [at 15.8 µM]
activation [8]: 0.23% [at 15.8 µM]
activity, negative = inhibition [17]: 2.2% [at 10.5 µM]
activation [14]: 0.129% [at 11.8 µM]
caspase activation [9]: -0.273% [at 19 µM]
activity change, negative = cytotoxicity [10]: 6.37% [at 19 µM]
caspase-3/7 activation [11]: 0.47% [at 19 µM]
activity change, negative = cytotoxicity [16]: 0.0199% [at 19 µM]
activation [12]: -5.92% [at 19 µM]
max activation [18]: -0.517%
Potency [19]: inactive

O=Cc1ccccc1[N+](=O)[O-]
Potency [1]: inactive
outcome [2]: inactive
Potency [3]: inactive
Potency [4]: inactive
Potency [13]: inactive
outcome [6]: inactive
outcome [7]: inactive
outcome [8]: inactive
outcome [9]: inactive
Potency [10]: inactive
outcome [11]: inactive
outcome [16]: inactive
Potency [12]: inactive

CCOC(=O)Nc1ccc2c(c1)N(C(=O)CCN1CCOCC1)c1ccccc1S2
Potency [1]: inactive
outcome [2]: inactive
Potency [3]: inactive
Potency [13]: inactive
Potency [5]: inactive
outcome [6]: inactive
outcome [7]: inactive
outcome [8]: inactive
Potency [15]: inactive
outcome [9]: inactive
outcome [11]: inactive
Potency [12]: 7.5 µM (active)

COC(=O)c1ccc(C(=O)OC)c(C(=O)OC)c1
Potency [1]: inactive
outcome [2]: inactive
Potency [3]: inactive
Potency [13]: inactive
Potency [5]: inactive
outcome [6]: inactive
outcome [7]: inactive
outcome [8]: inactive
outcome [9]: inactive
Potency [10]: inactive
outcome [11]: inactive
outcome [16]: inactive
Potency [12]: inactive

COC(=O)C1=C(C)NC(C)=C(C(=O)OCC(C)=O)C1c1ccccc1[N+](=O)[O-] (stereo not drawn)
Potency [1]: inactive
outcome [2]: inactive
Potency [3]: inactive
Potency [4]: inactive
Potency [13]: inactive
outcome [6]: inactive
outcome [7]: inactive
outcome [8]: inactive
outcome [17]: inactive
outcome [14]: inactive
Potency [15]: inactive
outcome [9]: inactive
Potency [10]: inactive
outcome [11]: inactive
outcome [16]: inactive

C#CC(O)CCCCC (stereo not drawn)
Potency [1]: inactive
outcome [2]: inactive
Potency [3]: 27.5 µM (active)
Potency [4]: inactive
Potency [5]: inactive
outcome [6]: inactive
outcome [7]: inactive
outcome [8]: inactive
Potency [15]: inactive
outcome [9]: inactive
Potency [10]: inactive
outcome [11]: inactive
outcome [16]: inactive
Potency [12]: inactive
